Screens: PubChem BioAssay, National Center for Advancing Translational Sciences (NCATS)
LASV entry inh – blocks Lassa virus binding to or entry into cells; Lassa virus pseudotype entry inhibition, cell reporter; 1.2% of 300,000 active; Potency, µM (titrated, usually from 37.9 µM), usual class: inhibitors; calls by dose curve; tested in HEK293 cells; further: nearly all actives have a fitted effect of over 50% in size
FMDV antiviral – foot and mouth disease virus antiviral activity. FMDV antiviral cell-based qHTS. 1.2% of 410,000 active. AID 1159524. Potency, µM (top dose mostly 57.9 µM), actives largely listed as inhibitors; calls by dose curve; tested in HEK293T cells; further: read-out not given here; nearly all actives have a fitted effect of over 45% in size
MARV entry inh – inhibitors of Marburg virus binding or cell entry; Marburg virus pseudotyped entry inhibition, cell reporter; Potency, µM (series often up to 37.8 µM), usual class: inhibitors; 1.8% of 300,000 active; AID 540276; calls by dose curve; tested in HEK293 cells
HCMV inh – inhibitors of human cytomegalovirus | HFF cells, HCMV-luciferase reporter, 72 h; active compounds read low | activity change, negative = inhibition, % at 57.5 µM | 4.5% of 410,000 active; in the data active means activity change below about -60%; inconclusive means no clear call, values can overlap the other calls; inactive means above about -39%
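Human foreskin fibroblasts infected with luciferase-reporter HCMV at MOI 1 PFU/cell, compounds at two doses. Luciferase measured 72 h post infection; normalized to buffer-only basal and Salinomycin (10uM) controls.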
Of the large screens only hits and unclear results are named; the others gave an inactive call. Rows were chosen to be rich in hits. Some 6.2% of all compounds tested hit in one or more screens of this group.

O=C1c2ccccc2C(=O)c2cc(N3CCCCC3)ccc21	LASV entry inh 3.2µM, FMDV antiviral 10µM, MARV entry inh 4µM
CCCCc1ccc(NC(=O)Cn2nnc3sc4c(c3c2=O)CCC(C)C4)cc1 (configuration not stated)	none
CCOc1cccc(-c2nnc3sc(C4CCCCC4)nn23)c1	LASV entry inh inconclusive, HCMV inh inconclusive
CCCCCCOC(=O)C(C#N)c1nc2ccccc2nc1N1CCOCC1 (configuration not stated)	none
Cc1ccc(C)c(OCc2cc(C(=O)NC3CCN(Cc4ccccc4)CC3)no2)c1	FMDV antiviral inconclusive, HCMV inh -85 (no result: LASV entry inh, MARV entry inh)
CCOC(=O)C1=C(C)NC(=O)NC1c1ccc(-c2ccccc2F)o1 (configuration not stated)	LASV entry inh inconclusive, FMDV antiviral inconclusive, HCMV inh -61
COC(=O)c1cn(C(=O)c2ccc(C)cc2)c2ccccc12	none (no result: LASV entry inh, MARV entry inh)
CCOCCCn1c(SCC(=O)NC(C)C)nc2ccccc2c1=O	HCMV inh -106.8
COc1cccc(-c2csc3ncnc(Sc4nnnn4C)c23)c1	FMDV antiviral 20µM, HCMV inh -99 (no result: LASV entry inh, MARV entry inh)
Cc1ccc2nc(-c3sc4nc(C)cc(C)c4c3N)[nH]c2c1	LASV entry inh 13µM, MARV entry inh inconclusive
CCOc1ccccc1CNC(=O)CCc1cn(C)c2ccccc12	MARV entry inh 6.3µM
Cc1ccccc1CNC(=O)c1ccc2c(c1)N(Cc1ccccc1)CCS2	MARV entry inh 8.9µM (no result: LASV entry inh)
CC1CCN(c2ccc(C(=O)NCc3ccco3)cc2[N+](=O)[O-])CC1	LASV entry inh 6.5µM, MARV entry inh inconclusive
COC(=O)c1ccc(NC(=O)CCc2nnc3ccc(N4CCC5(CC4)OCCO5)nn23)cc1	FMDV antiviral 28µM
Cc1oc(-c2ccccc2NC(=O)c2ccsc2)nc1CN(C)Cc1ccc2c(c1)CCCN2C	none (no result: LASV entry inh, MARV entry inh, HCMV inh)
CCCNC(=O)c1cc(Cl)c(NC(=O)C2=C(C)OCCS2)cc1OC	none (no result: LASV entry inh, MARV entry inh)
CCCCn1c(SCC(=O)N(C)C2CCS(=O)(=O)C2)nc2cc(S(N)(=O)=O)ccc21 (configuration not stated)	HCMV inh -61.1 (no result: LASV entry inh, MARV entry inh)
CCC[C@H]1[C@@H](NC(=O)Nc2ccc(C(F)(F)F)cc2)CC[C@@]23CCCN2C(=O)CCC[C@@H]13	none (no result: LASV entry inh, FMDV antiviral, MARV entry inh)
COc1cc(/C(C)=N/NC(=O)Cc2c(C)[nH][nH]c2=O)ccc1O	HCMV inh -67
O=C(CSc1cccc2cccnc12)N/N=C/c1ccc(O)cc1	none (no result: LASV entry inh, MARV entry inh)
COc1ccc(C(CC(=O)N2CCCCC2)NC(=O)C(F)(F)F)cc1 (configuration not stated)	none
O=C(Nc1ccc(Oc2ccccc2)cc1)c1cnc2n(c1=O)CCS2	FMDV antiviral inconclusive, HCMV inh -86 (no result: LASV entry inh, MARV entry inh)
COc1ccc(C2=NCC(C)n3nc4cc(C(F)(F)F)ccc4c32)cc1 (configuration not stated)	none (no result: LASV entry inh, FMDV antiviral, MARV entry inh)
c1ccc(COc2ncnc3c2ncn3CCCNC2CCN(Cc3ccccc3)CC2)cc1	FMDV antiviral inconclusive, HCMV inh -85.8 (no result: LASV entry inh, MARV entry inh)
Clc1ccc(C(c2nnnn2C2CCCC2)N2CCN(c3nc4ccccc4s3)CC2)cc1 (configuration not stated)	MARV entry inh inconclusive
Cc1ccc(CNC(=O)c2ccc(N3CCCC3)c(NC(=O)Nc3ccc(C)cc3)c2)cc1	HCMV inh -74.2 (no result: MARV entry inh)
c1ccc(CNc2nc(NCc3ccccc3)c3sccc3n2)cc1	HCMV inh -80.0 (no result: LASV entry inh, MARV entry inh)
O=C(NCCN1CCOCC1)c1cnn(-c2ncc3c(n2)-c2ccccc2CC3)c1C1CC1	none (no result: LASV entry inh, MARV entry inh, HCMV inh)
CCCC(=O)NC(c1ccccc1)c1ccc2cccnc2c1O (configuration not stated)	LASV entry inh inconclusive, MARV entry inh inconclusive, HCMV inh -102
O=C(N/N=C/c1cc(Cl)ccc1O)c1ccccc1Br	HCMV inh -100 (no result: LASV entry inh, MARV entry inh)
O=C(Nc1ccc(OCc2cc(=O)n3c4c(sc3n2)CCCC4)cc1)c1ccc(F)cc1	none
CCN(CC)c1ccc(/C=C/c2cccc[n+]2C)c(OC)c1	LASV entry inh inconclusive, FMDV antiviral inconclusive, MARV entry inh 2.8µM, HCMV inh -97
CC(=O)Nc1ccc2c(=O)n(-c3ccccc3)sc2c1	HCMV inh -75 (no result: LASV entry inh, MARV entry inh)
CCOCCCn1c(SCc2nc3ccccc3s2)nc2ccccc2c1=O	LASV entry inh inconclusive, MARV entry inh 7.08µM, HCMV inh -78.4
CC(C)(C)C1CCC(OCC(O)CN2CCN(c3ccccn3)CC2)CC1 (configuration not stated)	LASV entry inh inconclusive, FMDV antiviral inconclusive, MARV entry inh inconclusive, HCMV inh -69.2
CC1(C)NC(=O)N(CCCCOc2ccc(Cl)cc2C=O)C1=O	HCMV inh -60 (no result: LASV entry inh, MARV entry inh)
CCCc1[nH]nc2c1C(c1ccncc1)C(C#N)=C(N)O2 (configuration not stated)	none
CCCCCCCCCc1ccc(O)cc1	none (no result: LASV entry inh, MARV entry inh, HCMV inh)
Cc1ccccc1-n1nnnc1Sc1nnnn1-c1ccccc1	LASV entry inh inconclusive, FMDV antiviral 8.9µM, MARV entry inh inconclusive, HCMV inh inconclusive
CC1CCN(CC(O)COCCC23CC4CC(CC(C4)C2)C3)CC1 (configuration not stated)	LASV entry inh inconclusive, MARV entry inh 6.51µM, HCMV inh -74.6 (no result: FMDV antiviral)
CC(C)C[C@H]1COc2cc(F)ccc2S(=O)(=O)N1	none (no result: FMDV antiviral, MARV entry inh, HCMV inh)
CC1=C(C)CS(=O)N(S(=O)(=O)c2ccccc2)C1 (configuration not stated)	FMDV antiviral inconclusive, MARV entry inh 13µM
O=C(CCn1ccc2cc(S(=O)(=O)N3CCCC3)ccc21)NCc1ccccc1Cl	none (no result: MARV entry inh)
COc1ccc(NC(=O)c2ccco2)cc1NC(=O)COc1ccc(Cl)cc1C	none
Clc1cccc(-c2cccc3nccn23)c1	none (no result: LASV entry inh, MARV entry inh)
COC(=O)c1ccc(CN=C(NS(=O)(=O)c2ccccc2)c2ccccc2)cc1	none (no result: LASV entry inh, MARV entry inh)
Nc1nc2c(ncn2[C@H]2C[C@H](O)[C@@H](CO)O2)c(=O)[nH]1	HCMV inh inconclusive (no result: LASV entry inh, MARV entry inh)
Cc1cccc(N2CCN(c3ncnc4c3nc3n4CCCCC3)CC2C)c1 (configuration not stated)	LASV entry inh inconclusive, FMDV antiviral 2.2µM, HCMV inh -98 (no result: MARV entry inh)
Fc1ccccc1N=C1NN=C(c2ccccc2)CS1	LASV entry inh inconclusive, MARV entry inh 11µM, HCMV inh -98
CCOC(=O)N1CCC(NC(=O)CSCc2nc(-c3ccc(C)cc3)oc2C)CC1	FMDV antiviral inconclusive, HCMV inh -63 (no result: LASV entry inh, MARV entry inh)
O=c1[nH]c2cc3c(cc2cc1C(c1nnnn1Cc1ccccc1)N1CCCCCC1)OCCO3 (configuration not stated)	LASV entry inh inconclusive, MARV entry inh inconclusive
CC(C)(C)n1cc(C(=O)c2ccc3ccccc3c2O)cn1	LASV entry inh 13µM, FMDV antiviral 16µM, MARV entry inh 4µM, HCMV inh inconclusive
CCCCCOC(=O)CSc1nc2sc3c(c2c(=O)n1-c1ccccc1)CC(C)(CC)OC3 (configuration not stated)	none (no result: MARV entry inh)
CCC1(C)Cc2c(sc3nnn(Cc4ccccc4Cl)c(=O)c23)CO1 (configuration not stated)	LASV entry inh inconclusive, MARV entry inh inconclusive, HCMV inh -60
